# Data as given in PubChem BioAssay (NCI).
# Compounds without any hit were thinned out: in the full panel of roughly 83,000, 20% have a hit.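 The endpoint reported here, percent growth, reads 100 for growth as untreated, 0 for no net growth and -100 for all cells dead.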 Active and inactive are the calls of the source. How the source made its calls: active means growth percent below 10; inactive means the rest.
# System: MDA-MB-468 breast
# Experiment: NCI-60 one-dose screen, 48 h (100 = growth as untreated, 0 = no growth, -100 = all killed)
# Conditions: 10 µM unless noted
row,SMILES,growth
1,CCCNC(=O)Oc1ccc(/C(=C(/C)Cc2ccc(OC)cc2)c2ccc(OCCN3CCCCC3)cc2)cc1,79.6% (inactive)
2,C=CCn1cc(-c2nc3ccccc3s2)c2cc(-c3ccc4c5c(cccc35)C(=O)N(N)C4=O)ccc21,95.4% (inactive)
3,Cc1cccc(C[C@H](NC(=O)Nc2ccc(Cl)cc2F)C(=O)N[C@@H]2C(=O)N3C[C@H](O)C[C@H]3C(=O)N3CCCC[C@H]3C(=O)N[C@@H](C)C(=O)N3C[C@H](C)C[C@H]3C(=O)O[C@H]2C)c1,-7.94% (active)
4,O=C(Nc1ccc(Cl)c(Cl)c1)OCn1ncc2ccc([N+](=O)[O-])cc21,87% (inactive)
5,COc1ccc(/C=C(\C(=O)NCc2cccnc2)S(=O)(=O)c2ccccc2)cc1OC,1.86% (active)
6,CN1C(=O)N(C)C2C1NN=c1s/c(=C\c3ccc(F)cc3)c(=O)n12 (stereo not given),-11.4% (active)
7,C1=C(Cc2ccccc2)n2cnc3ncnc(c32)S1,-11.8% (active)
8,CCCCCCCCCCCCC1CCC/C=C\CCC(=O)O1 (stereo not given),100% (inactive)
9,COc1ccc2c(c1)C(=O)/C(=C/c1cccnc1)CC2,100% (inactive)
10,NC(=O)c1cccc([C@@H]2O[C@H](CO)[C@@H](O)[C@H]2O)c1,87.7% (inactive)
11,COc1ccc(C(=O)c2sc3nc4c(c(-c5cccnc5)c3c2N)CCCC4)cc1OC,102% (inactive)
12,CC(/C=C/C=C(\C)[C@H](O)[C@H](C)C(=O)O[C@H]1C[C@H](C)C=C2C=C[C@@]3(C)O[C@@H](O)CC(=O)[C@]3(C)[C@H]21)=C\C=C\C(=O)O,-21.9% (active)
13,OC(CCN1CCCCC1)(c1ccccc1)c1ccccc1,101% (inactive)
14,O=C(Nc1ccc(OS(=O)(=O)c2ccccc2)cc1)C12CC3CC(CC(C3)C1)C2,40.5% (inactive)
15,Nc1nc(N)c(-c2ccc(Cl)c(Cl)c2)c(CBr)n1,84% (inactive)
16,O=S(=O)(NCCNc1nccc(-c2c(-c3ccc(F)c(O)c3)nc3occn23)n1)c1ccccc1,59.6% (inactive)
17,N#Cc1c(-c2ccccn2)[nH]c(=S)[nH]c1=O,110% (inactive)
18,c1ccc(C(CC2=NCCCN2)c2ccccc2)cc1,102% (inactive)
19,Nc1c(C(=O)Nc2cccc3ccncc23)sc2nc3c(cc12)C(=O)CCC3,-12.6% (active)
20,O=C1c2ccccc2C(=O)c2c1ccc1[nH]c(-c3cccs3)nc21,99.6% (inactive)

row,SMILES,growth
1,CC(C)N=C(N)/N=C(\N)Nc1ccc2ccc3ccccc3c2c1,-91.1% (active)
2,COc1ccccc1CNC(=O)C1c2ccccc2C(=O)N(CC(C)C)C1c1cccs1 (stereo not given),65.7% (inactive)
3,OC(c1cc(-c2cccc(Cl)c2)nc2ccccc12)C1CCCCN1 (stereo not given),-77.5% (active)
4,CC(C)(C)c1ccc(Cn2cc(CSc3nc4ccccc4s3)nn2)cc1,93.6% (inactive)
5,NC(=S)N/N=C/c1ccc(OC(=O)COc2ccccc2)cn1,29.7% (inactive)
6,C=C1CCC2C(C)(COC(=O)CC)C(OC(=O)CC)CCC2(C)C1C/C=C1/C(=O)OCC1OC(=O)CC (stereo not given),-48.5% (active)
7,CC1=CC(=O)C2=C(C)CC(OC(=O)CCc3ccccc3)[C@@H]3[C@H](OC(=O)[C@@H]3C)[C@@H]12 (stereo not given in full),79.4% (inactive)
8,O=C1Nc2ccccc2/C1=C/C(=N/c1nnc(-c2ccc(Cl)cc2)s1)c1ccccc1,27.8% (inactive)
9,Oc1ccc(CSc2nnc(-c3ccccc3)n2-c2ccccc2)c2cccnc12,-2.77% (active)
10,O=C(CN1CCOCC1)Nc1nc(-c2cc3ccccc3oc2=O)cs1,107% (inactive)
11,C#C[C@@]1(O)[C@@H](CO)O[C@@H](n2cc(Cl)c3c(N)ccnc32)[C@@H]1O,72.3% (inactive)
12,CN(C)C[C@@H]1CCn2cc(c3ccccc32)C2=C(C(=O)NC2=O)c2cn(c3ccccc23)CCO1,23.3% (inactive)
13,COc1cc(NCCCN=C(N)NC(N)=NC(C)C)c2ncccc2c1,-34.2% (active)
14,COc1ccc(-c2cc(-c3cc(-c4ccc(OC)cc4)nc(N)n3)nc(N)n2)cc1,104% (inactive)
15,S=C1SCC(c2ccccc2)S1 (stereo not given),99.6% (inactive)
16,CC1(COc2ccc3ncc(C#Cc4cncc(C(=O)Nc5cccc(C(F)(F)F)c5)c4)n3n2)COC1,102% (inactive)
17,CCOC(=O)c1c(C(F)(F)F)n([O-])c2ccc(Cl)cc2[n+]1=O,-55.3% (active)
18,O=C(O)/C=C(\c1nc2ccc([N+](=O)[O-])cc2[nH]1)c1cc(Cl)ccc1O,-2.53% (active)
19,COc1cc(-c2c(-c3ccccc3)c[nH]c2C(=O)NCCCO)c(OC)c2c1OCO2,102% (inactive)
20,Cn1cc(-c2noc(-c3cn(C)c4ncc(F)cc34)n2)c2cc(Br)ccc21,61.3% (inactive)
